13 molecules from PubChem BioAssay (NCI) can be followed below.

Each structure is given as a SMILES string. The panel holds about 83,000 compounds, 20% with a hit somewhere; the sample as a whole holds those more often.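 Percent growth is the endpoint: 0 to 100 indicates growth inhibition (40 means 60% inhibition), 0 means no net growth, and negative values indicate cell death.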 Values without a mark were called inactive. Active and inactive are the calls of the source. How the source made its calls: active means growth percent below 10; inactive means the rest.

Among the test systems are RPMI-8226 leukemia; OVCAR-8 ovarian; OVCAR-5 ovarian; OVCAR-4 ovarian; SK-OV-3 ovarian; IGROV1 ovarian; OVCAR-3 ovarian; HS 578T breast; NCI/ADR-RES ovarian; T-47D breast; MDA-MB-435 melanoma; SW-620 colon; MCF7 breast; HCT-116 colon; HCC-2998 colon; KM12 colon; MDA-MB-468 breast; BT-549 breast.
Assay in all cases: NCI-60 one-dose screen, 48 h (100 = growth as untreated, 0 = no growth, -100 = all killed)
Conditions in all cases: 10 µM unless noted

Take `O=C(Cn1c(/C=C/c2cccc([N+](=O)[O-])c2)nc2ccccc2c1=O)Nc1ccccc1`: the growth is 113% with RPMI-8226 leukemia; 35.7% in the assay on OVCAR-8 ovarian; 104% in the assay with OVCAR-5 ovarian; 98% in the assay with OVCAR-4 ovarian; 49.4% in the assay on SK-OV-3 ovarian; 106% with IGROV1 ovarian. Also, the growth in the assay with OVCAR-3 ovarian was 54.6%; with HS 578T breast it was 87.2%; in the assay on NCI/ADR-RES ovarian it was 65%; in the assay with T-47D breast, 82.6%; in the assay with MDA-MB-435 melanoma, 94.3%; in the assay with SW-620 colon it was 91.2%. For the same molecule, the growth in the assay on MCF7 breast was 42.2%; with HCT-116 colon, 57.6%; in the assay on HCC-2998 colon, 120%; in the assay with KM12 colon it was 74.6%; with MDA-MB-468 breast it was 98.9%.
As for `CN1CCN(Cc2ccc(C(=O)Nc3cccc(C#Cc4cccc5[nH]nc(N)c45)c3)cc2C(F)(F)F)CC1`, the growth in the assay on RPMI-8226 leukemia was -45.1% (active); in the assay on OVCAR-8 ovarian, -98.1% (active); in the assay with OVCAR-5 ovarian, -94.8% (active); in the assay with OVCAR-4 ovarian it was -60.9% (active); in the assay on SK-OV-3 ovarian, -89.1% (active); in the assay with IGROV1 ovarian, -70.8% (active). In addition, the growth was -46.6% (active) with OVCAR-3 ovarian; -17.5% (active) in the assay on HS 578T breast; -61% (active) with NCI/ADR-RES ovarian; -70.4% (active) with T-47D breast; -70.2% (active) in the assay on MDA-MB-435 melanoma; -38.3% (active) with SW-620 colon. For the same molecule, the growth in the assay on MCF7 breast is -84% (active); in the assay on HCT-116 colon, -90.4% (active); with HCC-2998 colon it was -93.6% (active); in the assay with KM12 colon, -68.8% (active); with MDA-MB-468 breast it was -89.9% (active).
On to `COCOc1ccc2c(=O)c(C)c(C(=O)N[C@@H](Cc3ccccc3)C(O)C(=O)NCCc3ccc(OC)cc3)oc2c1` (stereo not given in full), for which the growth is 100% in the assay with RPMI-8226 leukemia; 107% with OVCAR-8 ovarian; 122% in the assay on OVCAR-4 ovarian; 113% in the assay on SK-OV-3 ovarian; 122% in the assay with IGROV1 ovarian; 120% with OVCAR-3 ovarian. The growth in the assay with HS 578T breast is 104%; with NCI/ADR-RES ovarian it was 107%; in the assay with T-47D breast, 97.1%; with BT-549 breast, 122%; in the assay with MDA-MB-435 melanoma it was 115%; in the assay on SW-620 colon, 114%. Moreover, the growth with MCF7 breast was 103%; in the assay with HCT-116 colon, 104%; with HCC-2998 colon, 125%; in the assay with KM12 colon, 108%; with MDA-MB-468 breast, 95.2%.
Consider `COc1ccc(C(=O)/C=C/c2cccnc2)cc1S(N)(=O)=O`, for which the growth with RPMI-8226 leukemia is -7.06% (active); in the assay on OVCAR-8 ovarian it was 17.6%; in the assay on OVCAR-5 ovarian, 77.2%; in the assay on OVCAR-4 ovarian, 91.7%; with SK-OV-3 ovarian, 88.1%; in the assay with IGROV1 ovarian it was 59.5%. The growth is 17% in the assay on OVCAR-3 ovarian; 89.9% in the assay with HS 578T breast; 69.1% in the assay with NCI/ADR-RES ovarian; 16.9% in the assay with T-47D breast; 73.5% in the assay with MDA-MB-435 melanoma; 13.2% in the assay on SW-620 colon. Also, the growth in the assay on MCF7 breast is 7.45% (active); in the assay with HCT-116 colon, -18.1% (active); with HCC-2998 colon, 77.3%; in the assay with KM12 colon it was 1.84% (active); in the assay on MDA-MB-468 breast, 20.5%.
Regarding `COc1ccc(-c2nnc3ccc(N/N=C/c4ccc(C)cc4)nn23)cc1`, the growth in the assay on RPMI-8226 leukemia was 94%; in the assay with OVCAR-8 ovarian, 41.4%; in the assay on OVCAR-5 ovarian, 115%; in the assay on OVCAR-4 ovarian, 36.9%; in the assay with SK-OV-3 ovarian it was 79.8%; with IGROV1 ovarian, 100%. The growth was 15.6% in the assay on OVCAR-3 ovarian; 29.1% with HS 578T breast; 76% in the assay on T-47D breast; 64.7% in the assay on MDA-MB-435 melanoma; 92.1% in the assay on SW-620 colon; 57.2% with MCF7 breast. Besides, the growth with HCT-116 colon is 78.8%; with HCC-2998 colon it was 79.1%; in the assay on KM12 colon, 68.1%.
Turning to `Cc1cnc(C(=O)NNc2nc3cc(F)ccc3n3c(C(=O)N4CC5CC(C4)N5)ccc23)cn1`, the growth in the assay on OVCAR-8 ovarian was 20.2%; in the assay on OVCAR-5 ovarian, 48.7%; with OVCAR-4 ovarian, 38.4%; in the assay on SK-OV-3 ovarian, 25.8%; in the assay with IGROV1 ovarian it was 39.9%; with OVCAR-3 ovarian, 50.1%. Also, the growth is 62.9% with HS 578T breast; 32.1% in the assay on T-47D breast; 45.4% with MDA-MB-435 melanoma; 32% with SW-620 colon; 18.7% in the assay with MCF7 breast; 17.5% in the assay on HCT-116 colon. The growth was 58.7% in the assay on HCC-2998 colon, 39.8% with KM12 colon and 13.8% with MDA-MB-468 breast.
On to `COc1cc(OC)cc(C(=O)Nc2cccc(-c3cn(-c4ccc(S(N)(=O)=O)cc4)nn3)c2)c1`, for which the growth was 114% in the assay on RPMI-8226 leukemia; 39.4% in the assay on OVCAR-8 ovarian; 113% in the assay on OVCAR-5 ovarian; 72% with OVCAR-4 ovarian; 47.5% with SK-OV-3 ovarian; 99.5% in the assay on IGROV1 ovarian. In addition, the growth in the assay with OVCAR-3 ovarian is 90.9%; with HS 578T breast it was 70.3%; with NCI/ADR-RES ovarian it was 94.4%; in the assay with T-47D breast, 87.8%; with MDA-MB-435 melanoma it was 97.2%; in the assay on SW-620 colon, 99.6%. Moreover, the growth with MCF7 breast was 77.3%; in the assay on HCT-116 colon, 94%; with HCC-2998 colon it was 107%; in the assay on KM12 colon, 87.9%; with MDA-MB-468 breast, 95.4%.
For the molecule `Cc1cc(C)n(-c2ccc3nnc(-c4ccccc4)n3n2)n1`, the growth is 119% in the assay on RPMI-8226 leukemia; 96.9% with OVCAR-8 ovarian; 128% with OVCAR-5 ovarian; 92.9% with OVCAR-4 ovarian; 128% in the assay with SK-OV-3 ovarian; 111% in the assay with IGROV1 ovarian. Also, the growth in the assay on OVCAR-3 ovarian was 91.6%; with HS 578T breast it was 117%; with NCI/ADR-RES ovarian it was 76.1%; in the assay on MDA-MB-435 melanoma it was 106%; in the assay with SW-620 colon it was 103%; in the assay with MCF7 breast it was 89.9%. In addition, the growth with HCT-116 colon is 106%; in the assay on HCC-2998 colon, 103%; in the assay on KM12 colon it was 97.4%; in the assay on MDA-MB-468 breast it was 97%.
On to `Cc1cc(N=C2NC(=O)CS2)n[nH]1`, for which the growth in the assay on RPMI-8226 leukemia was 144%; in the assay with OVCAR-8 ovarian it was 106%; with OVCAR-5 ovarian, 99.6%; in the assay with OVCAR-4 ovarian, 123%; in the assay with SK-OV-3 ovarian, 121%; with IGROV1 ovarian, 99.8%. For the same molecule, the growth in the assay on OVCAR-3 ovarian was 105%; in the assay on HS 578T breast, 102%; with NCI/ADR-RES ovarian it was 111%; in the assay with T-47D breast, 101%; in the assay on MDA-MB-435 melanoma, 113%; in the assay on SW-620 colon, 103%. Further, the growth is -92.2% (active) in the assay on MCF7 breast; 103% in the assay with HCT-116 colon; 112% in the assay with HCC-2998 colon; 101% with KM12 colon; 114% in the assay with MDA-MB-468 breast.
Take `CCN1CCN(Cc2ccc(C(=O)Nc3cccc(C#Cc4cccc5[nH]nc(N)c45)c3)cc2C(F)(F)F)CC1`: the growth was -30.9% (active) in the assay with RPMI-8226 leukemia; -96.8% (active) in the assay on OVCAR-8 ovarian; -88.8% (active) in the assay with OVCAR-5 ovarian; -24.8% (active) in the assay with OVCAR-4 ovarian; -69.2% (active) in the assay on SK-OV-3 ovarian; -44.7% (active) with IGROV1 ovarian. In addition, the growth is -22.1% (active) with OVCAR-3 ovarian; -15.8% (active) in the assay on HS 578T breast; -27% (active) with NCI/ADR-RES ovarian; -67.2% (active) with T-47D breast; -69.1% (active) with MDA-MB-435 melanoma; -50.5% (active) in the assay on SW-620 colon. The growth in the assay with MCF7 breast was -84.9% (active); with HCT-116 colon, -86.8% (active); with HCC-2998 colon, -91.5% (active); in the assay with KM12 colon it was -73.2% (active); in the assay on MDA-MB-468 breast, -85.5% (active).
In the case of `Nc1n[nH]c2cccc(C#Cc3cccc(NC(=O)c4cccc(Cl)c4)c3)c12`, the growth in the assay with RPMI-8226 leukemia was 29.9%; with OVCAR-8 ovarian it was 21.4%; in the assay with OVCAR-5 ovarian, 53.2%; in the assay on OVCAR-4 ovarian, 39.9%; with SK-OV-3 ovarian it was 15.7%; in the assay with IGROV1 ovarian, 21.6%. Besides, the growth in the assay with OVCAR-3 ovarian is 43.3%; with HS 578T breast it was 43.2%; in the assay on NCI/ADR-RES ovarian, 25.6%; in the assay with T-47D breast, 7.26% (active); in the assay with MDA-MB-435 melanoma, 22.7%; in the assay with SW-620 colon, 42.1%. The growth was 15.9% in the assay on MCF7 breast; 12.3% in the assay on HCT-116 colon; 30.4% in the assay with HCC-2998 colon; 20.2% in the assay on KM12 colon; 46% in the assay with MDA-MB-468 breast.
As for `COc1ccc(C(=O)/C=C/c2ccc3ccccc3c2)cc1S(N)(=O)=O`, the growth in the assay with RPMI-8226 leukemia was -17.5% (active); with OVCAR-8 ovarian, -60.6% (active); with OVCAR-5 ovarian, -43.4% (active); with SK-OV-3 ovarian it was 22.5%; in the assay on IGROV1 ovarian it was -8.23% (active); in the assay on OVCAR-3 ovarian, -41.9% (active). In addition, the growth in the assay with HS 578T breast is 68.8%; in the assay with NCI/ADR-RES ovarian, 18.9%; in the assay with T-47D breast it was -39.5% (active); with MDA-MB-435 melanoma, 1.97% (active); in the assay with SW-620 colon, -42.8% (active); with MCF7 breast, -75.2% (active). Further, the growth was -97.8% (active) in the assay on HCT-116 colon, -76.9% (active) in the assay on HCC-2998 colon, -74% (active) with KM12 colon and -67% (active) in the assay with MDA-MB-468 breast.
With `COc1ccc(C(=O)Nc2n[nH]c(Nc3ccccc3)c2C#N)cc1`, the growth is 133% in the assay on RPMI-8226 leukemia; 111% in the assay on OVCAR-8 ovarian; 97.6% in the assay with OVCAR-5 ovarian; 118% in the assay with OVCAR-4 ovarian; 119% in the assay on SK-OV-3 ovarian; 105% with IGROV1 ovarian. For the same molecule, the growth in the assay on OVCAR-3 ovarian was 111%; in the assay with HS 578T breast, 114%; in the assay on NCI/ADR-RES ovarian, 109%; with T-47D breast, 113%; with MDA-MB-435 melanoma it was 118%; in the assay with SW-620 colon it was 102%. Also, the growth in the assay on MCF7 breast was 94.8%; in the assay on HCT-116 colon it was 105%; with HCC-2998 colon it was 120%; with KM12 colon it was 112%; in the assay with MDA-MB-468 breast it was 112%.
